RGS8-Gao = RGS8-Galphao binding modulators, primary screen, biochemical, multiplexed bead flow cytometry | actives lie on both sides | response (percent of control binding), % at 10 µM | 220,000 tested, 0.34% active; in the data active means response below about 60% or above about 140%; inactive means in between;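 further: Galphao activated as the GDP aluminium fluoride complex binding bead-coupled RGS8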
Target sequence (P09471 whole entry, looked up): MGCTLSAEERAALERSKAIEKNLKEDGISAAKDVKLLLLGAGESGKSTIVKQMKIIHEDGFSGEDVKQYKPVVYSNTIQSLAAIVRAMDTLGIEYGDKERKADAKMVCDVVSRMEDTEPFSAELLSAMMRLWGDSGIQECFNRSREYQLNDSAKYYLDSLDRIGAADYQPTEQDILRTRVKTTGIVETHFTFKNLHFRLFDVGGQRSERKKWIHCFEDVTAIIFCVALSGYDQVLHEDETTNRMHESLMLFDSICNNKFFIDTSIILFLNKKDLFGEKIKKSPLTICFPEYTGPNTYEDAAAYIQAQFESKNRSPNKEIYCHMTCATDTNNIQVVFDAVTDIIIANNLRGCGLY
GSH bead fluor = compound fluorescence on glutathione beads, profiling panel, artefact control, biophysical, 488/530 nm, flow cytometry | GSH beads flow cytometry, compound fluorescence 488/530 nm; hits give high values | fluorescence (KMESF) at 10 µM | 190,000 tested, 0.25% active | AID 1776, 2009; in the data active means fluorescence above about 89;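 further: glutathione beads carrying GST-tagged Bcl family fusion proteins plus one bare bead set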
RGS16-Gao = modulators of RGS16 binding to Galphao, primary screen, biochemical, human proteins, multiplexed bead flow cytometry; Regulator of G-protein signaling 16 (Homo sapiens) + Guanine nucleotide-binding protein …; bead-based flow cytometry RGS16-Galphao binding, fluorescence; actives lie on both sides; binding response (% of control), % at 10 µM; 220,000 tested, 0.38% active; AID 1441, 2008; call rule not given here;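 further: Galphao activated by GDP with aluminum fluoride before binding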
Target sequence (O15492 whole entry, looked up): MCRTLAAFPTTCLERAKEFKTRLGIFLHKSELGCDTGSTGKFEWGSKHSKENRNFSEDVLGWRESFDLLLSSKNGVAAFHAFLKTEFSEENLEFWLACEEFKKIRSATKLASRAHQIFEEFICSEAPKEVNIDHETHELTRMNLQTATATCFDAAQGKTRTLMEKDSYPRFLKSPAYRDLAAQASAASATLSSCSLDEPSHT
Target sequence (P09471 whole entry, looked up): as the sequence (P09471 whole entry, looked up) above
RGS4-Gao reg = modulators of RGS4 binding to Galphao, primary screen, biochemical, multiplexed bead flow cytometry; actives lie on both sides; 220,000 tested, 0.33% active; binding response (% of control), % at 10 µM; in the data active means binding response below about 49% or above about 150%; inactive means in between;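 further: fluorescent Galphao activated with aluminum fluoride binding bead-coupled RGS4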
RGS7-Gao reg = RGS7-Galphao binding modulators, primary screen, biochemical, multiplexed bead flow cytometry. Guanine nucleotide-binding protein G(o) subunit alpha (Homo sapiens), P09471. actives lie on both sides. binding response (% of control), % at 10 µM. 220,000 tested, 0.35% active. AID 1439, 2008; in the data active means binding response below about 49% or above about 150%; inconclusive means no clear call, values can overlap the other calls; inactive means in between;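 further: fluorescent Galphao held in activated GDP-AlF4 state binding bead-coupled RGS7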
Avidin bead fluor = green autofluorescence of compounds with avidin beads – biophysical, 488/530 nm, flow cytometry, artefact control, profiling panel | compound fluorescence 488/530 nm; hits give high values | fluorescence (KMESF) at 10 µM | AID 1775, 2009 | 220,000 tested, 0.38% active; in the data active means fluorescence above about 47
Of the large screens only hits and unclear results are named; the others gave an inactive call; [ ] = remark or other dose. Shown are actives, neighbours in structure and some others; about 1.2% of the full set was active somewhere.

COc1ccc2c(=O)c3c(=O)n(Cc4ccco4)c(-c4ccc(C)cc4)nc3oc2c1	none
O=C(NCc1ccc2c(c1)OCO2)c1ccc2c(c1)OCO2	RGS7-Gao reg inconclusive (no result: GSH bead fluor)
CCCCN1C(=O)c2ccc(C(=O)Nc3c(N)n(CCCC)c(=O)n(C)c3=O)cc2C1=O	GSH bead fluor 271
CCOc1cc2oc(=O)c3c(c2cc1Cl)CCC3	Avidin bead fluor 74
Cn1c(=O)[nH]c(=O)c2[nH]c(NCCCN3CCOCC3)nc21	Avidin bead fluor 48
NC(=S)n1[nH]c(-c2ccc([N+](=O)[O-])cc2)c(N=Nc2ccccc2[N+](=O)[O-])c1=O	GSH bead fluor 453
COc1ccccc1-c1nn2c(=O)cc(C)nc2s1	GSH bead fluor 254
COC(=O)c1cccc(NC(=S)N2CCN(c3ccccc3F)CC2)c1	none
COc1cc(NC(=S)NC(=O)c2ccc(C(C)(C)C)cc2)ccc1NC(=O)c1cccs1	none
COc1ccc(-c2cc(-c3ccccc3)nc(SCC(=O)Nc3nccs3)c2C#N)cc1	Avidin bead fluor 56
C/C(=N\NC(=O)CN1CCN(S(=O)(=O)c2ccc(C)cc2)CC1)c1ccncc1	RGS7-Gao reg inconclusive (no result: GSH bead fluor)
CC(=O)c1c(C)oc2ccc(NS(=O)(=O)c3cccs3)cc12	Avidin bead fluor 122
O=C(CSc1nnc(SCc2ccccc2)s1)N/N=C/c1c(Cl)cccc1Cl	none
O=C(c1cccs1)N1CCN(CCCc2ccccc2)CC1	GSH bead fluor 263
COC(=O)c1cccn(CC(=O)c2ccc(Cl)cc2)c1=O	none
CC[n+]1c(/C=C2\C=C(C)CC(C)(C)C2)sc2ccccc21	none
OCCC1CN(Cc2nc3c(s2)CCCC3)CCN1CCc1ccccc1 (stereo not drawn)	none
CCOC(=O)N1CCC(NC(=O)c2cnc3n(c2=O)CCS3)CC1	RGS8-Gao 2.7, RGS16-Gao -12.8, RGS4-Gao reg -14.5, RGS7-Gao reg -21.1
CC(C)NC(=O)NC(=O)CSc1nncs1	none
C=CCN(C(=O)c1ccccn1)C(C(=O)NCc1ccccc1)c1ccccc1F (stereo not drawn)	none
O=C(Nc1ccc2c(c1)OCCO2)C1CCCN1S(=O)(=O)c1ccc(Cl)cc1 (stereo not drawn)	GSH bead fluor 261
COc1ccc2nc(N/C(N)=N/C(=S)Nc3cccc(C)c3)nc(C)c2c1	none (no result: RGS8-Gao, RGS16-Gao, RGS4-Gao reg, RGS7-Gao reg, Avidin bead fluor)
COc1ccc2ccccc2c1CN1CCN(Cc2ccccc2)CC1	none
COc1ccc(OC)c(C(=O)CSc2nc3ccccc3n2CC(=O)NC(C)(C)C)c1	GSH bead fluor 270
Cc1ccn2cc(C34CC5CC(CC(C5)C3)C4)nc2c1	none
N#CC(=C=[N-])c1nc2ccccc2nc1-[n+]1cccc(NC(=O)c2cccs2)c1	RGS7-Gao reg inconclusive (no result: GSH bead fluor)
CC(C)(C)c1ccc(C(=O)NC(Cc2ccccc2)C(=O)O)cc1 (stereo not drawn)	none
COc1ccc(Cn2c(=O)[nH]c3cc(C(=O)NCCCOC(C)C)ccc3c2=O)cc1	none
O=C(c1ccc2c(c1)OCO2)N1CCC2(CC1)Oc1ccc(F)cc1C(=O)C21CC(c2ccccc2)=NO1 (stereo not drawn)	RGS7-Gao reg inconclusive (no result: GSH bead fluor)
COc1ccc(-c2nnc(N(C)C(=O)C3CCCO3)s2)cc1 (stereo not drawn)	none
Cc1cccc(NC(=S)N2CCC(c3nc4ccccc4o3)CC2)c1C	RGS8-Gao 55, RGS4-Gao reg 48, RGS7-Gao reg 42
O=C(COC(=O)c1ccc2[nH]c3c(c2c1)CCCC3)Nc1ccccc1Cl	none
COc1ccc(/C=C2\SC(=NCc3ccccc3)N(Cc3ccccc3)C2=O)cc1OC	none
O=C(CCCOc1ccc(Cl)cc1Cl)N1CCCc2ccccc21	GSH bead fluor 250
Fc1ccc2c(Cl)c(-c3nnc(-c4cccs4)o3)sc2c1	GSH bead fluor 255
COc1cc(C(=O)NCCc2ccc3c(c2)OCCO3)ccc1OCC(=O)N1CCOCC1	Avidin bead fluor 68
CN(C)S(=O)(=O)Nc1ccccc1F	none
NC(=O)c1c(/N=C/c2cccs2)sc2c1CCCC2	RGS7-Gao reg inconclusive (no result: GSH bead fluor)
Cc1ccc(NC(=O)c2ccccc2CCc2ccccc2)c(C)c1	Avidin bead fluor 56
Cc1sc2nc(CN(C(=O)NC3CCCCC3)C3CCCC3)[nH]c(=O)c2c1C	Avidin bead fluor 56
O=C(NNC(=S)NC1CC2C=CC1C2)c1cccnc1 (stereo not drawn)	RGS7-Gao reg inconclusive (no result: GSH bead fluor)
Cn1c2ccccc2c2ncn(CCN3CCOCC3)c(=O)c21	GSH bead fluor 253
Cc1ccnc2nc(C(=O)Nc3nccs3)nn12	GSH bead fluor 253
COC(=O)c1cc2c(ccn2-c2ccc(F)cc2)n1CC(C)C	none
Cc1ccc(C(=O)NC2CCc3ccccc3C2=O)cc1 (stereo not drawn)	none
Cn1cccc1C(=O)OCC(=O)NC(=O)NC1CCCCC1	RGS7-Gao reg inconclusive
O=C(NCc1ccccc1)c1c[nH]c2cc3c(cc2c1=O)OCCO3	GSH bead fluor 89
CCN(CC)c1nc(OC)nc(-n2nnc(C(C)=O)c2C)n1	none
O=C(COC(=O)Cn1cnc2ccccc21)NCCC1=CCCCC1	GSH bead fluor 257
O=C(CSc1nc2ccccc2[nH]1)N1CCN(S(=O)(=O)c2ccc(Cl)cc2)CC1	none
CCN(CC)S(=O)(=O)c1ccc(Cl)c(C(=O)Oc2cccc(-c3cnc4ccccc4n3)c2)c1	none
N#Cc1nc(COc2ccc(-c3ccccc3)cc2)oc1NCCCN1CCOCC1	Avidin bead fluor 233
c1ccc2sc(Cc3nnc4n3CCCCC4)nc2c1	Avidin bead fluor 88
O=C(O)c1ccc2c(=O)[nH]c(CN3CCOCC3)nc2c1	Avidin bead fluor 62
COc1ccccc1NC(=O)N1CCCC1C(=O)NC12CC3CC(CC(C3)C1)C2 (stereo not drawn)	GSH bead fluor 280
Cc1ccccc1N1CCN(S(=O)(=O)c2ccccc2)CC1	GSH bead fluor 98
CC(C)Cn1c(=O)c2c(nc3n2CCCN3CCc2ccccc2)n(C)c1=O	GSH bead fluor 257
CCOCCCNC(=O)NC(=O)CN1CCN(S(=O)(=O)c2ccc3c(c2)OCCO3)CC1	RGS7-Gao reg inconclusive
CN(C)c1nc(N2CCOCC2)nc(N(c2ccccc2)c2ccccc2)n1	GSH bead fluor 266
O=C(NC(=O)N1CCN(c2ccc([N+](=O)[O-])cn2)CC1)c1ccccc1F	RGS7-Gao reg inconclusive (no result: GSH bead fluor)
COc1cc(NC(=S)NC(=O)c2cc(C)cc(C)c2)ccc1NC(=O)c1cccs1	GSH bead fluor 104
COc1ccc2ccccc2c1CN1CCCC(CO)C1 (stereo not drawn)	Avidin bead fluor 57

Source: PubChem BioAssay
